# Hits are enriched below; roughly 4% of the tested compounds scored in any of these assays.
# TRHR agonist – TRH receptor (human) agonism; TRHR cells, calcium flux fluo-8, FDSS agonist mode; P34981; activation, % at 2 µM; hit rate 0.18% among 360,000; note: 0% is about no effect
# Target sequence (P34981 whole entry, looked up): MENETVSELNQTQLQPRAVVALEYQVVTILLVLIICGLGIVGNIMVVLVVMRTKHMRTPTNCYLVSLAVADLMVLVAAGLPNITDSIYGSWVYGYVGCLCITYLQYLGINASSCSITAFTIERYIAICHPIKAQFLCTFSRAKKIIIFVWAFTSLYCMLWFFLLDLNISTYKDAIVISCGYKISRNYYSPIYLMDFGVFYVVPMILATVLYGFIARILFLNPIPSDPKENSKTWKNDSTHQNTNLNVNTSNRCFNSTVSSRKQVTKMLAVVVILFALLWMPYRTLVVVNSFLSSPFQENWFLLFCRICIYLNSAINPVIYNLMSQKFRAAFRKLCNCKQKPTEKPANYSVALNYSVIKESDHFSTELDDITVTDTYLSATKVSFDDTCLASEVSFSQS
#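 Steps: seed TRHR cells overnight; add fluo-8 no-wash Ca dye, RT 30 min–1.5 h; record 10 s baseline; pin-transfer compounds; monitor fluorescence 1 cycle/s for the agonist window. Calcium increases flag candidate agonists.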
# TRHR enhancer – allosterically enhances the human TRH receptor | hit rate 0.66% among 360,000 | AID 493056 | TRHR cells, fluo-8 calcium fluorescence, EC20 TRH enhancement | enhancement, % at 2 µM | P34981; in the data active = enhancement above about 30%; note: 0% is about no effect
#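 Enhancer read-out: after compound pinning and an initial kinetic agonist-mode read, an EC20 of TRH (10 nM final) was injected and fluo-8 calcium signal (Ex 480/Em 530) followed at 1 s/cycle for 100 cycles in TRHR-expressing cells.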
# D1 potentiator – enhances dopamine response at the human D1 receptor; P21728; HEK293 TREx D1 cells, calcium flux, dopamine EC20 potentiation; potentiation, % at 10 µM; hit rate 0.036% among 360,000; in the data active = potentiation above about 30%; note: 0% is about no effect
# D1 ag – activates the human D1 dopamine receptor; HEK293 T-REx D1 cells, calcium flux, agonist mode; activation, % at 2 µM; hit rate 1% among 360,000; AID 504660; note: 0% is about no effect
#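 Inducible HEK293 T-REx D1 cells, force-coupled to calcium signalling, were plated at 4000 cells/well with tetracycline and held overnight at 30 C. After no-wash calcium dye loading, compound-evoked calcium rise over 180 s flagged agonists.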
# Glioma ERSR ind – inducers of ER stress response in human glioma cells | U87-MG GRP78 promoter luciferase reporter, 16 h | hit rate 0.02% among 420,000 | AID 602332 | Potency, µM, for inactives: top-dose activation, hits mostly activators; active = well fitted activation curve with a large enough effect; note: potency is the fitted concentration of half-maximal effect; series mostly up to about 76 µM; % of control where 0% means no effect; nearly all actives have a fitted effect of over 35% in size
#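 Stably transfected U87-MG human glioma cells carrying a GRP78-based luminescent sensor were seeded at 1000 cells/well, pin-dosed with compounds and incubated 16 h. Luciferase reagent was then added, and end-point luminescence was read after 10 min at room temperature.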
# D1 antagonist – blocks dopamine activation of the human D1 receptor | P21728 | HEK293 TREx D1 cells, calcium flux, dopamine EC80; stronger effect = lower value | activity change, negative = inhibition, % at 10 µM | hit rate 3.2% among 360,000 | AID 504652; in the data active = activity change below about -30%; note: % is set by controls: 0 for no effect and ±100 for the full control effect
#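 Inducible Hek293 Trex D1 cells (tetracycline, overnight, 30 C). Calcium dye 30–90 min RT. Antagonist mode: EC80 dopamine added after 180 s compound read.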
# * hit, by the source's call; / = not tested or not shown; ! = not confirmed by another sample. Cut-off read from the data, not from the text of the source, unless noted: active = activation above about 30%; inactive = the rest.
SMILES,TRHR agonist,TRHR enhancer,D1 potentiator,D1 ag,Glioma ERSR ind,D1 antagonist
Cc1c(C(=O)N2CCOCC2)sc(NC(=O)c2ccc3c(c2)OCO3)c1C#N,1.0,2.6,1.2,1.3,-3.6%,-33.8*
Cc1cccc(NC(=S)NNC(=O)c2ccco2)c1,-0.3,0.7,6.9,1.9,3.2%,-26.4
COc1ccc(CNC(=S)NC2CCCCC2)cc1,-0.3,-8.4,2.8,1.3,8.0%,12.5
CCCCn1c(COc2cccc(OC)c2)nc2ccccc21,-0.7,-5.2,2.0,0.5,0.4%,-10.8
OCCc1ccc(-c2ccc(Cl)cc2)o1,0.2,-0.1,-2.9,1.8,2.4%,-10.5
CC(C)Oc1ccc(C(=O)N2CC(=O)Nc3ccc(F)cc3C2c2ccc(F)cc2)cc1 (configuration not stated),0.1,3.7,-0.3,3.0,-2.6%,7.6
COc1ccc([C@H]2CC(=O)C=C(c3ccc(Cl)c(Cl)c3)C2)cc1,0.8,-3.1,3.0,2.9,-1.7%,-20.4
COc1ccc(CCN(C)C2CCCN(S(=O)(=O)c3ccc(C)cc3)C2)cc1OC (configuration not stated),-0.1,-0.6,-9.2,-2.8,-5.2%,-37.2*
Clc1ccc(-n2ncc3c(NCc4ccco4)ncnc32)cc1,0.6,6.9,-2.9,0.5,10.2%,-44.4*
Cc1ccc(C(=O)n2nc(C)c(S(=O)(=O)N3CCCCCC3)c2C)cc1C,0.1,34.9*,-2.8,4.2,-1.1%,-14.9
O=C(Nc1ccc2c(c1)OCO2)Nc1ccc2c(c1)OCO2,-0.2,10.1,3.5,9.8,-1.9%,2.5
CCOC(=O)c1cnc(-n2cc(C)cn2)nc1Nc1ccccc1OC,-0.8,0.4,-3.9,2.0,-2.6%,-15.3
CSc1ccccc1NC(=O)Nc1ccc(F)c(Cl)c1,-0.1,-4.9,-3.9,8.9,4.6%,-32.0*
Fc1ccccc1CNc1ncnc2sccc12,0.8,-1.4,-4.5,9.2,-2.9%,-28.0
CNC(=O)Nc1cccc(C(F)(F)F)c1,-0.6,1.7,-1.5,2.7,0.7%,12.0
Oc1ccc(Nc2nc(N3CCCC3)c3ccccc3n2)cc1,-0.5,-1.0,-9.8,1.3,1.2%,-40.0*
O=C(COC(=O)/C=C/c1cccc(Cl)c1)NC(=O)NCc1ccccc1,-0.5,1.8,1.6,4.7,1.1%,46.5
COc1cccc(CNC(=O)CCc2cn(Cc3ccccc3Cl)c3ccccc23)c1,-0.6,3.8,1.4,33.1*,0.1%,-8.5
CC(OC(=O)c1cccc(S(=O)(=O)N2CCCC2)c1)C(=O)NC1CCCCC1C (configuration not stated),0.1,7.5,1.8,-0.3,-5.9%,3.5
Cc1cc(C)nc(Nc2ncc(O)n2-c2ccc(Br)cc2)n1,0.0,6.6,-7.2,9.6,-2.6%,-47.6*
Cc1ccc2nc(N3CCN(c4ccccc4)CC3)c3nnnn3c2c1,-0.1,0.5,-2.9,-0.1,-1.0%,-29.5
CNC(=S)N(Cc1ccc(OC)cc1)C1CC(=O)N(c2ccc(OC)cc2)C1=O (configuration not stated),0.2,-8.5,-2.2,3.9,-1.9%,-36.3*
CS(=O)(=O)N1CCN(C/C=C/c2ccccc2)CC1,-0.8,4.1,-8.0,2.2,-5.9%,-4.2
Cc1ccc(CN=c2c([N+](=O)[O-])nn(-c3cccc(C)c3)n2O)cc1,-0.3,4.3,-2.1,-0.9,8.8%,-47.3*
NC(c1ccccc1)c1csc(Nc2cc(Oc3ccccc3)ncn2)n1 (configuration not stated),/,/,/,/,-3.0%,/
SMILES,TRHR agonist,TRHR enhancer,D1 potentiator,D1 ag,Glioma ERSR ind,D1 antagonist
CCOC(=O)C1=C(C)NC(=O)NC1c1ccc2c(c1)OCO2 (configuration not stated),-2.1,-2.3,-5.0,12.7,1.1%,1.0
O=C(NC1CCN(C(=S)NCCc2ccccc2)CC1)C1CCCCC1,-0.9,-3.5,-9.9,6.7,-1.1%,-34.0*
Cc1ccccc1C1CC(c2ccc(F)cc2)Nc2nc(N)nn21 (configuration not stated),0.4,-1.7,3.5,-0.6,1.6%,6.3
COc1cccc(NC(=O)Nc2ccccc2SC)c1,-0.2,0.1,0.5,1.5,0.9%,-12.8
Cc1ccc(C(=O)Nc2cccc(C(=O)OCc3cc(=O)n4nc(C5CC5)sc4n3)c2)cc1,-1.8,-3.9,0.2,33.0*,-3.1%,-6.3
COc1cc(NC(=O)NCCN2CCN(c3ccc(Cl)cc3)CC2)ccc1C,5.0,2.5,-7.2,63.9*,0.2%,-18.1
CC1CCCN(C(=S)Nc2ccc(S(=O)(=O)N3CCCCC3)cc2)C1 (configuration not stated),0.4,3.8,-3.8,5.0,-1.1%,-13.2
Cc1ccc(NC(=O)CCCCCN2C(=O)[C@@H]3Cc4ccccc4CN3C2=O)c(Cl)c1,0.8,0.7,-1.8,3.6,-4.0%,-3.1
COc1ccc(OCC(=O)NCCNC(=O)c2cccnc2)cc1,-0.1,9.9,/,3.0,-2.7%,-31.9*
COc1ccc(OCCCn2c(=O)oc3ccc(C)cc32)cc1,-0.8,2.7,2.2,73.2*,/,-32.2*
CCOc1cc(CNc2ccc(O)cc2)cc(Cl)c1OCc1ccccc1,-0.6,25.9,1.8,-0.5,12.6µM*,-4.9
Cn1cc(S(=O)(=O)c2ccccc2)c(=O)c2cc(F)c(N3CCOCC3)cc21,0.9,3.0,-4.8,10.2,-0.4%,-84.6*!
COc1cccc(/C=C2\SC(=S)N(CCC(=O)N3CCCCC3CCO)C2=O)c1 (configuration not stated),0.0,11.1,-1.0,4.6,-4.9%,-31.5*
CCOc1ccc(/C=C2\SC(=S)N(CCC(=O)N(CCO)c3ccccc3)C2=O)cc1,0.5,5.6,-2.6,9.1,-9.5%,-30.8*
Cc1csc(NC(=O)CSc2ncnc3c2cnn3-c2ccccc2Cl)n1,0.4,-4.4,-12.7,6.7,-8.4%,-30.9*
Cc1ccc(C)c2nc3sc(C(=O)N4CCOCC4)c(N)c3cc12,-0.2,-6.5,0.9,1.2,1.1%,3.8
Cc1ccc2oc(=O)c3cnn(CC(=O)NCCC(C)C)c3c2c1,0.1,-11.1,-13.8,3.4,-0.5%,-37.3*
Cc1cccc(N(CC(=O)NC2CCCCC2)C(=O)CCCC(=O)Nc2ccccn2)c1,-0.4,-4.9,3.1,-1.0,-5.0%,2.2

# High-throughput results as filed in PubChem BioAssay.
